Assay outcomes (PubChem)
CF NFkB inh: inhibitors of PAF-induced NF-kB signaling, primary screen, cell-based, GFP fluorescence, uHTS; AID 588850, 2011; inhibition, % at 5 µM; hit rate 0.86% among 360,000; KKLEB NF-kB-GFP reporter, GFP fluorescence overnight;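 active means at least 50% inhibition at 5 µM, scaled per plate between neutral and stimulator controls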;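 further: PAF is a Pseudomonas aeruginosa culture filtrate used as stimulus; plate controls were PAF-stimulated DMSO wells for no effect and unstimulated DMSO wells for full effect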
Peg3 prom inh-1: Peg3 promoter-driven luciferase inhibitors, primary screen, cell-based, HeLa, luciferase luminescence; HeLa PEG-Prom luciferase reporter, overnight; inhibition, % at 20 µM; hit rate 1.7% among 360,000; AID 588405, 2011;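 active means inhibition of at least 50% at 20 µM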
HIF-2a block: HIF-2a reporter inhibitors, primary screen, luminescence, 786-0 RCC cells; 786-0 RCC cells HIF-2a reporter, luciferase luminescence, overnight; inhibition, % at 18.8 µM; hit rate 0.72% among 360,000; AID 624352, 2012;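 active means inhibition of the luminescence signal of 40% or more relative to plate controls, in a single-dose primary screen at 18.75 µM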
TROY NFkB inh: inhibitors of TROY-driven NF-kB signaling, primary screen, Q293 LMP1-TROYcd cells, NF-kB luciferase, uHTS; Q293 LMP1-TROYcd NF-kB luciferase reporter, 4 h; inhibition, % at 10 µM; hit rate 0.98% among 360,000;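 active means compounds whose plate-normalised and pattern-corrected inhibition of the luciferase reporter signal at the single screening dose is 50% or more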
TWEAK-Fn14 inh: inhibitors of TWEAK-Fn14 signaling, primary screen, luciferase reporter cells, uHTS; TWEAK-stimulated Fn14 reporter cells, luciferase luminescence, 8 h; inhibition, % at 10 µM; hit rate 2% among 360,000; in the data active means inhibition above about 50%
KKLEB tox: cytotoxicity in KKLEB CF airway cells, primary screen, cytotoxicity control for CF NF-kB inhibitor project, cell-based, uHTS, fluorescence assay plates; activity change (cytotoxicity), % at 5 µM; KKLEB CF airway cells viability, ATPlite luminescence, overnight; stronger effect = lower value; cells stimulated with P. aeruginosa culture filtrate; hit rate 0.36% among 360,000; AID 602141, 2011;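 active means corrected activity change at or below -50% at 5 µM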
Peg3 prom inh-2: Peg3 promoter reporter inhibitors, retest, confirmation, cell-based, HeLa, luciferase reporter, single concentration; shares compounds with Peg3 prom inh-1; HeLa PEG-Prom luciferase reporter, luminescence, overnight; inhibition, % at 20 µM; hit rate 84% among 1,300;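 active means at 20 µM dose, 40% or more inhibition averaged across four replicates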
Active calls of the source: *. Compounds with a hit are over-represented: about 4% of the library has one in this group of screens.

How did C=CC[N+]1(C)CC[C@]23c4c5ccc(O)c4O[C@H]2C(=O)CC[C@@]3(O)[C@H]1C5 (stereo partly specified) do in these assays?
CF NFkB inh: -1; Peg3 prom inh-1: 1; HIF-2a block: 0; TROY NFkB inh: -3; TWEAK-Fn14 inh: 9; KKLEB tox: -2

How did Cn1c(O)c(C=Nc2ccc(F)cc2)c(=O)[nH]c1=O do in these assays?
CF NFkB inh: -11; Peg3 prom inh-1: 74*; HIF-2a block: 7; TROY NFkB inh: 5; TWEAK-Fn14 inh: -9; KKLEB tox: 13

What do the screens show for `O=C1NC(=O)N(Cc2ccccc2)C(=O)/C1=C\C=C\c1ccco1`?
CF NFkB inh: 74*; Peg3 prom inh-1: 89*; HIF-2a block: 46*; TROY NFkB inh: -7; TWEAK-Fn14 inh: 11; KKLEB tox: -51*; Peg3 prom inh-2: 63*

How did O=C1NC(=O)N(Cc2ccco2)C(=O)/C1=C/C=C/c1ccco1 do in these assays?
CF NFkB inh: 78*; Peg3 prom inh-1: 63*; HIF-2a block: 87*; TROY NFkB inh: 14; TWEAK-Fn14 inh: 35; KKLEB tox: -15; Peg3 prom inh-2: 73*

Results for CC1([N+](=O)[O-])COP(=O)(NC2CC2)OC1 (stereo unspecified) ?
CF NFkB inh: 1; Peg3 prom inh-1: 10; HIF-2a block: 12; TROY NFkB inh: -1; TWEAK-Fn14 inh: -7; KKLEB tox: -7

How did O=c1[nH]c2ccccc2n1C1CCN(C(c2cccs2)c2nnnn2Cc2ccccc2)CC1 (stereo unspecified) do in these assays?
CF NFkB inh: 86*; Peg3 prom inh-1: 78*; HIF-2a block: 0; TROY NFkB inh: 35; TWEAK-Fn14 inh: 37; KKLEB tox: -79*

How did O=C(O)c1cccc(NC(=O)N2C[C@H]3C[C@@H](C2)c2cccc(=O)n2C3)c1 do in these assays?
CF NFkB inh: 12; Peg3 prom inh-1: -12; HIF-2a block: 4; TROY NFkB inh: -1; TWEAK-Fn14 inh: 9; KKLEB tox: 12

How did CCN(CC)C(=O)c1ccc(NC(=O)c2cccc(C(F)(F)F)c2)cc1 do in these assays?
CF NFkB inh: 1; Peg3 prom inh-1: -29; HIF-2a block: -32; TROY NFkB inh: -34; TWEAK-Fn14 inh: -9; KKLEB tox: -2

What do the screens show for `CSc1ccccc1NP1(=O)OCC(C)([N+](=O)[O-])CO1` (stereo unspecified)?
CF NFkB inh: 24; Peg3 prom inh-1: -9; HIF-2a block: 13; TROY NFkB inh: -9; TWEAK-Fn14 inh: -3; KKLEB tox: -16

How did CC(C)(C)n1nnnc1C(CCc1ccccc1)N1CCC(n2c(=O)[nH]c3ccccc32)CC1 (stereo unspecified) do in these assays?
CF NFkB inh: -19; Peg3 prom inh-1: 84*; HIF-2a block: -27; TROY NFkB inh: 39; TWEAK-Fn14 inh: 22; KKLEB tox: -5; Peg3 prom inh-2: 82*

How did COC(=O)C1(F)C(=O)NC(=O)NC1O (stereo unspecified) do in these assays?
HIF-2a block: 7; TROY NFkB inh: -13; TWEAK-Fn14 inh: -2

What do the screens show for `Cc1nc2ncnn2c(C)c1CCC(=O)N1CCC2(CC1)OCCO2`?
CF NFkB inh: 5; Peg3 prom inh-1: 5; HIF-2a block: 7; TROY NFkB inh: -4; TWEAK-Fn14 inh: -8; KKLEB tox: 8

Results for O=c1[nH]c2ccccc2n1C1CCN(C(c2nnnn2C2CCCCC2)C2CC2)CC1 (stereo unspecified) ?
CF NFkB inh: -3; Peg3 prom inh-1: 41; HIF-2a block: -13; TROY NFkB inh: -2; TWEAK-Fn14 inh: 20; KKLEB tox: 3

What do the screens show for `Cc1ccc(S(=O)(=O)c2nc(-c3ccccc3Cl)oc2N(C)C2CCN(C)CC2)cc1`?
CF NFkB inh: 41; Peg3 prom inh-1: 64*; HIF-2a block: -26; TROY NFkB inh: 13; TWEAK-Fn14 inh: -3; KKLEB tox: -20; Peg3 prom inh-2: 78*

How did COC(=O)C1=C(c2cccc(OC)c2OC)C[C@@H]2CC[C@H]1N2C(=O)NCc1ccc(C(F)(F)F)cc1 do in these assays?
CF NFkB inh: 14; Peg3 prom inh-1: 5; HIF-2a block: 4; TROY NFkB inh: 8; TWEAK-Fn14 inh: -7; KKLEB tox: 3

How did CCN(CC)C(=O)Cn1cc(/C=C2\C(=O)NC(=O)N(c3ccccc3F)C2=O)c2ccccc21 do in these assays?
CF NFkB inh: -33; Peg3 prom inh-1: 58*; HIF-2a block: 44*; TROY NFkB inh: 42; TWEAK-Fn14 inh: 66*; KKLEB tox: -4; Peg3 prom inh-2: 92*

How did CCN(CCCl)c1cc(CN(C)C)cc(NC(=O)c2ccc(C(=O)Nc3cc(CN(C)C)cc(N(CC)CCCl)c3)cc2)c1 do in these assays?
CF NFkB inh: 80*; Peg3 prom inh-1: 101*; HIF-2a block: 70*; TROY NFkB inh: 54*; TWEAK-Fn14 inh: 99*; KKLEB tox: -89*; Peg3 prom inh-2: 99*

Results for OC(c1cccc(Cl)c1)(c1cccc(Cl)c1)C1CN2CCC1CC2 (stereo unspecified) ?
CF NFkB inh: 18; Peg3 prom inh-1: 96*; HIF-2a block: 11; TROY NFkB inh: -3; TWEAK-Fn14 inh: 9; KKLEB tox: -10

Results for Cc1c(C(=O)N2CCC3(CC2)OCCO3)sc2ncnc(N3CCN(c4ccccn4)CC3)c12 ?
CF NFkB inh: -7; Peg3 prom inh-1: 72*; HIF-2a block: -3; TROY NFkB inh: 5; TWEAK-Fn14 inh: 5; KKLEB tox: -4; Peg3 prom inh-2: 56*

How did C=CCN1C[C@@H](C)N(C(c2ccc(C(=O)N(CC)CC)cc2)c2cccc(OC)c2)C[C@@H]1C (stereo partly specified) do in these assays?
CF NFkB inh: -6; Peg3 prom inh-1: 17; HIF-2a block: 0; TROY NFkB inh: -9; TWEAK-Fn14 inh: 20; KKLEB tox: 29

Results for COc1cccc(C(c2nnnn2C(C)(C)C)N2CCC3(CC2)C(=O)NCN3c2ccccc2)c1OC (stereo unspecified) ?
CF NFkB inh: -16; Peg3 prom inh-1: 15; HIF-2a block: 22; TROY NFkB inh: 11; TWEAK-Fn14 inh: 13; KKLEB tox: 6

Results for COc1ccc(C(=O)OC2CC3CCC(C2)[N+]3(C)[O-])cc1OC (stereo unspecified) ?
CF NFkB inh: 4; Peg3 prom inh-1: 14; HIF-2a block: 18; TROY NFkB inh: 16; TWEAK-Fn14 inh: 9; KKLEB tox: 5
